Screening data: PubChem BioAssay, several laboratories
sEH activator = activators of human soluble epoxide hydrolase | P34913 | purified human sEH enzymatic activity, activator screen | activation, % at 2 µM | actives 0.04% (n = 91,000) | AID 717; in the data active means activation above about 37%
CYP2C19 act = increases human CYP2C19 enzyme activity. recombinant CYP2C19, luciferin-H EGE luminescence; active compounds read high; 0 = fully inhibited enzyme, 1 = untreated enzyme. activation factor at 5 µM. 96,000 tested, under 10 active. AID 1025;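 active means activation factor of at least 2 at 5 µM in the primary screen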
Target sequence (P33261 whole entry, looked up): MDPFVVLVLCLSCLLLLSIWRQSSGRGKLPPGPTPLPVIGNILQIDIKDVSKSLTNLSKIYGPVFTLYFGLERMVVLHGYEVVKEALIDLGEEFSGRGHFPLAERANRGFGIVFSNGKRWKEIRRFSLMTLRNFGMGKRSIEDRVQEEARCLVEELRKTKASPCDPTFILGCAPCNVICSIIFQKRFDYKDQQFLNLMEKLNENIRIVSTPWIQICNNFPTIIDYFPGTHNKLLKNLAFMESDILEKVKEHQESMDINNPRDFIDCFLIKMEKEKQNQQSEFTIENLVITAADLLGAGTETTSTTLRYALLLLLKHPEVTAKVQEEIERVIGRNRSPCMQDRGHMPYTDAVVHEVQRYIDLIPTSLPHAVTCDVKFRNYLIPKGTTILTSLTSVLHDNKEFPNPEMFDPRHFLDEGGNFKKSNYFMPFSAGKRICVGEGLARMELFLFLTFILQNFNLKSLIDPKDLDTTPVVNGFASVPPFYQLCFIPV
CYP2C19 inh = human CYP2C19 inhibition; CYP2C19 Supersomes, luciferin-H EGE luminescence, 30 min; inhibition, % at 5 µM; actives 21% (n = 96,000);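 active means CYP2C19 inhibition above a set limit at 5 µM in the primary screen, cut at about 50% in these data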
CYP2C9 activ = activators of human CYP2C9; recombinant CYP2C9, luciferin-H conversion, luminescence; active compounds read high; factor 1 = untreated enzyme, 0 = blocked; actives 1.4% (n = 96,000); P11712; activation factor at 5 µM;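 active means activation factor of 2 or more for CYP2C9 at a 5 µM dose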
sEH inhibitor = inhibitors of human soluble epoxide hydrolase | P34913 | inhibition, % at 2 µM | recombinant human sEH enzymatic activity assay | actives 0.34% (n = 91,000); in the data active means inhibition above about 80%
CYP2C9 inh = human CYP2C9 inhibition; P11712; CYP2C9 Supersomes, luciferin-H conversion, luminescence; inhibition, % at 5 µM; actives 20% (n = 96,000);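 active means blocking of liver enzyme CYP2C9 beyond about 50% at 5 µM, limit read from the data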
A number is an active result; . = inactive; / = not tested or not shown. Most compounds without a hit are left out; they make up all but 27% or so of the library.

SMILES	sEH activator	CYP2C19 act	CYP2C19 inh	CYP2C9 activ	sEH inhibitor	CYP2C9 inh
O=C(NCc1ccccn1)C1CCC(=O)N1C1CCCC1 (stereo unspecified)	.	/	/	/	.	/
O=C1CC(c2ccc(Cl)cc2)CC(O)=C1C=NCCN1CCNCC1 (stereo unspecified)	.	.	.	.	.	.
Cc1nc(N)sc1-c1csc(Nc2ccc(Cl)cn2)n1	.	/	/	/	.	/
COC(=O)c1ccccc1NC(=O)c1noc2c1CC(C(C)(C)C)CC2 (stereo unspecified)	.	.	.	.	.	.
O=C(Nc1ccc(N2CCOCC2)cc1)c1cccc(S(=O)(=O)N2CCC(Cc3ccccc3)CC2)c1	.	.	.	.	.	64
O=c1c2ccccc2ncn1Cc1nc2ccccc2s1	/	.	82	.	/	77
O=C(CNC(=O)c1ccco1)Nc1cc(Cl)ccc1N1CCOCC1	.	.	.	.	.	73
CC(C)C(NS(=O)(=O)c1cccs1)C(=O)N(C)Cc1ccccc1 (stereo unspecified)	.	.	96.4	.	.	95.5
CCOC(=O)c1oc2ccccc2c1CN1CCN(c2ccccc2)CC1	.	.	52	.	.	.
CCOc1ccc(CCNC(=O)C2CCN(S(=O)(=O)CC)CC2)cc1OCC	.	.	.	.	.	.
CCC1Oc2ccccc2N(CC(=O)Nc2ccc3c(c2)OCCO3)C1=O (stereo unspecified)	.	/	/	/	.	/
CCOC(=O)C1=NN(c2ccc(C)cc2)C2(S1)SC(C(C)=O)=C(C)N2c1ccccc1 (stereo unspecified)	.	.	.	.	.	54
O=C(CN1CCC(NC(=O)c2cccc(F)c2)CC1)NCc1ccccc1F	.	.	.	.	.	.
Cc1ccc(-c2nnc(SCC(=O)N3CCN(c4ccccc4)CC3)o2)cc1	.	.	.	.	.	.
CC(C)(C)C1CC=C2C(C#N)=C(N)C(C#N)(C#N)C(c3cccs3)C2C1 (stereo unspecified)	.	.	57	.	.	90
CCCCN1C(=O)N(C)C2C1N(C)C(=O)N2CCCC (stereo unspecified)	.	/	/	/	.	/
COc1ccc(N(CC(=O)Nc2ccccc2SC)S(C)(=O)=O)cc1OC	.	.	.	.	.	.
Cc1ccc(-n2c(N)c(C(=O)NCc3cccnc3)sc2=S)cc1	.	.	.	.	.	.
CCCS(=O)(=O)N1CCCC(c2nc(-c3cccc(OC)c3)no2)C1 (stereo unspecified)	.	.	80	.	.	77
CCOc1cc(N2CCOCC2)c(OCC)cc1NC(=O)c1ccc(=O)n(Cc2ccccc2)n1	/	.	.	.	/	.
Cc1ccc(C(=O)NCCCN2CCOCC2)o1	.	/	/	/	.	/
Nc1nc(CSc2nc3ccccc3[nH]2)nc(N2CCOCC2)n1	.	.	.	.	.	.
Cc1cc(/C=N/n2cnnc2)c(C)n1-c1ccc(Cl)cc1Cl	.	.	99	.	.	94
Cc1ccc2nc(NC(=O)CN(C)S(=O)(=O)c3ccc(Br)s3)sc2c1	.	.	.	.	.	.
COc1ccc(Cl)cc1NC(=O)C1CCCO1 (stereo unspecified)	.	.	.	3.1	.	.
SMILES	sEH activator	CYP2C19 act	CYP2C19 inh	CYP2C9 activ	sEH inhibitor	CYP2C9 inh
CCNc1ccccc(C(=O)/C=C/c2ccc3c(c2)OCO3)c1=O	.	.	85	.	.	.
CCCC(=O)Nc1ccc2oc(-c3cccnc3)nc2c1	.	.	.	.	.	.
Cn1c(SCc2ccccc2)nnc1-c1ccc2c(c1)OCO2	.	.	88.4	.	.	.
CCCS(=O)(=O)c1cn2cccc(N)c2c1S(=O)(=O)CCC	/	.	.	.	/	.
CN(C)S(=O)(=O)N(CC(=O)Nc1cccc(F)c1)c1ccccc1	.	.	.	.	.	56.6
Cc1ccc(S(=O)(=O)N(C)CCCC(=O)N2CCN(C=O)CC2)cc1	.	.	.	.	.	.
Cc1cc(C)n(-c2nc3c(c(=O)n(C)c(=O)n3C)n2CC(O)COc2ccccc2C)n1 (stereo unspecified)	.	/	/	/	.	/
CCOC(=O)c1sc2ncn(CC(=O)N(CC)CC)c(=O)c2c1C	.	.	.	.	.	.
CN(Cc1ccccc1)S(=O)(=O)c1ccc(S(=O)(=O)N2CCN(CCC#N)CC2)cc1	.	/	/	/	.	/
COc1ccc(OC)c(NC(=O)c2cc3ccccc3o2)c1	.	.	.	.	.	.
COC(=O)c1ccccc1NC(=O)CSc1nnc(COc2cccc(OC)c2)n1C	.	.	.	.	.	.
Cc1c(Br)c([N+](=O)[O-])nn1C(C)C(=O)N1CCCc2ccccc21 (stereo unspecified)	.	.	58	.	.	.
CC(C)OCCCN1CN(S(=O)(=O)c2ccccc2)c2nc3ccccc3nc21	.	.	85	.	.	98
O=C(Nc1ccc(N2CCN(C(=O)c3ccco3)CC2)cc1)c1cccs1	.	.	.	.	.	.
COCCSc1ccccc1C(=O)NCc1ccc2c(c1)OCO2	.	.	.	.	.	.
CCN1C2=NCCCN2c2cc(C)c(C)cc21	.	.	.	.	.	.
O=C(Nc1nccs1)C(NS(=O)(=O)c1ccc(Br)s1)c1ccccc1 (stereo unspecified)	.	.	.	.	.	62
CCN(CC)S(=O)(=O)c1ccc(NCc2ccccc2)nc1	/	.	64	.	/	77
Cn1c(=O)c2c(nc(NC3CCCCC3)n2CC(=O)C23CC4CC(CC(C4)C2)C3)n(C)c1=O	.	/	/	/	.	/
Clc1nc(-c2n[nH]nc2Cl)n[nH]1	/	.	.	.	/	.
C=CCOC(=O)c1[nH]c2c(c1C)C(=O)CC(c1cc(OC)c(OC)c(OC)c1)C2 (stereo unspecified)	/	.	61	.	/	87
COc1ccccc1NS(=O)(=O)c1cc(C(=O)NCCN2CCOCC2)ccc1Cl	.	.	.	.	.	.
O=C1C2CC=CCC2C(=O)N1c1ccc(Cc2ccncc2)cc1 (stereo unspecified)	.	.	68	.	.	85
CCOc1cc(CO)cc(Br)c1OCC(=O)O	.	/	/	/	.	/
COc1ccc2[nH]c(=O)c(CN(C3CCCCC3)C(c3nnnn3Cc3ccco3)C(C)C)cc2c1 (stereo unspecified)	.	.	60	.	.	95
COc1ccccc1NC(=O)CN1CCN(Cc2ccccc2)CC1	.	.	72	.	.	.
CCCCOC(=O)NC(NCC(O)c1ccccc1)(C(F)(F)F)C(F)(F)F (stereo unspecified)	.	.	91	.	.	78
CC1(C)N=C(N)N=C(N)N1c1ccc(C(=O)O)cc1	.	.	.	.	.	.
COc1ccc(OC)c(NC(=O)CSc2nnc(CNc3ccc(F)cc3)o2)c1	.	.	55.8	.	.	.
